Screening results from PubChem.
IL1B secr inh = inflammasome signaling inhibition, IL-1 beta readout. THP-1 LPS/ATP IL-1B secretion, AlphaLISA, 16 h; active compounds read low. activity change, % at 57.5 µM. 360,000 compounds, 4.7% hits. AID 743279; in the data active = activity change below about -50%; inconclusive = mostly about -30% to -49%
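THP-1 cells pretreated 1 hr with compounds (up to 57.5 uM final), then stimulated with LPS (250 ng/mL final) plus ATP (1.25 mM final); secreted IL-1B measured by AlphaLISA after 16 hr, decreased signal indicating inhibition.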
TDP1 cell noCPT = qHTS for Inhibitors of human tyrosyl-DNA phosphodiesterase 1 (TDP1): qHTS in cells in absence of CPT. DT40 Tdp1-/- hTDP1 cells, no CPT, ATP luminescence, 48 h. Potency, µM (top dose mostly 46.2 µM), without a hit: at the highest dose activity change, negative = growth inhibition, most hits filed as inhibitors. 420,000 compounds, 15% hits. AID 686978, 2013; note: potency is the fitted concentration of half-maximal effect; nearly all actives have a fitted effect of over 55% in size
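A cellular qHTS used chicken DT40 cells lacking endogenous Tdp1 but carrying stably transfected human TDP1. Compounds were applied without camptothecin, and cell growth kinetics were judged by ATP-dependent luminescence after ≥48 hr.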
LDHA inh = LDHA (human) enzyme inhibition. P00338. purified LDHA, NADH/diaphorase-resazurin fluorescence; active compounds read low. activity change, % (values are at about 110 or 230 µM). 480,000 compounds, 0.15% hits; in the data active = activity change below about -30%; inconclusive = mostly about -25% to -30%;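 note: plate controls were DMSO wells for no effect and wells without enzyme for full effect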
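Enzyme activity of human lactate dehydrogenase 5 (2 nM; 0.06 mM NADH, 0.2 mM pyruvate, 5 min, RT) is measured via a resazurin/diaphorase fluorescence readout of residual NADH.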
RORgamma inh = ROR gamma (mouse) transcription inhibition; 310,000 compounds, 5.4% hits; Potency, µM (doses to about 53.6 µM), inactives show at the top dose activity change, negative = inhibition, usual class: inhibitors; Drosophila S2 Gal4-RORgamma UAS-luciferase reporter, 20 h; note: potency is the fitted concentration of half-maximal effect; nearly all actives have a fitted effect of over 60% in size
Target sequence (P51450 whole entry, looked up, the tested form may be a part): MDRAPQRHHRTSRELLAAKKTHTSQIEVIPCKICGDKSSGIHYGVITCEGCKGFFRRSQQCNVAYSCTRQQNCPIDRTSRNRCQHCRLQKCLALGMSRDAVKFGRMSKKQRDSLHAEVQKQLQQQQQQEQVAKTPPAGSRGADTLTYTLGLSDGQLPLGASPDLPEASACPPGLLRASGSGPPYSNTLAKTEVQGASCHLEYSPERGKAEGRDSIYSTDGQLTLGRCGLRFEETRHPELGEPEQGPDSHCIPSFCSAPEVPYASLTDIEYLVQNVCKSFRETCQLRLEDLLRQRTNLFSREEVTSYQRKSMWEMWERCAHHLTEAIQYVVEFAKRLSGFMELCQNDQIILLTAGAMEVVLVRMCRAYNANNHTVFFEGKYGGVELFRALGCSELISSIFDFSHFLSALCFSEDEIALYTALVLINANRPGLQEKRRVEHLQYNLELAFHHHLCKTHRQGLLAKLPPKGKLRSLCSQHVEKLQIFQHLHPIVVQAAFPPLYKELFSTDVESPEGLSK
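In this cell-based reporter format, copper sulfate (700 uM final) drives Gal4–ROR gamma fusion expression from a metallothionein promoter in Drosophila Schneider cells; compounds preincubated 1 hr, reporter read after 20 hr at ambient temperature.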
Gal4-VP16 FLuc = inhibits Gal4-VP16 luciferase reporter, ROR gamma counter-screen; Drosophila S2 Gal4-VP16 UAS-luciferase, luminescence, 20 h; Potency, µM (highest dose often 53.6 µM), inactives show top-dose activity, negative = inhibition, most hits filed as inhibitors; 310,000 compounds, 3.5% hits; AID 2546;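 note: Gal4-VP16 expression switched on by copper sulfate through the metallothionein promoter; potency is the fitted concentration of half-maximal effect; nearly all actives have a fitted effect of over 50% in size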
DT40 TDP1 CPT = growth inhibition of DT40 Tdp1-/-;hTDP1 cells with camptothecin (screen for TDP1 inhibitors). chicken DT40 Tdp1-/-;hTDP1 cells + 20 nM CPT, ATP luminescence, 48 h. 420,000 compounds, 12% hits. Potency, µM (top dose mostly 46.2 µM), for inactives: top-dose activity change, negative = growth inhibition, hits mostly inhibitors; note: potency is the fitted concentration of half-maximal effect; nearly all actives have a fitted effect of over 55% in size
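Chicken DT40 Tdp1-/- cells stably complemented with human TDP1 were seeded at 400 cells/well in medium containing 20 nM camptothecin, exposed to pin-transferred compounds, and grown at 37 °C for at least 48 hr. Viability was read as ATP luminescence.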
Numbers without * were called inactive; i = inactive; u = inconclusive; x = no result shown. A selection: hits, their analogues and other compounds. The true share with any hit is near 18%. Unless noted, calls come from the whole dose curve; as a rule, active = well fitted curve in the direction sought with a large enough effect; inconclusive = small, poorly fitted or top-dose-only effect, or another doubt; inactive = no such curve, though single readings can be large; an effect the other way counts as inactive or inconclusive. Unless noted, % is set by controls: 0 for no effect and ±100 for the full control effect.

SMILES	IL1B secr inh	TDP1 cell noCPT	LDHA inh	RORgamma inh	Gal4-VP16 FLuc	DT40 TDP1 CPT
COc1ccc(/C=N/NC(=O)c2ccccc2OCc2ccccc2)c(OC)c1	-10.5	18.4µM*	-0.9	8.6%	1.2%	u
CCCCn1c(=O)c2oc3ccccc3c2n(CC(=O)Nc2cccc(Cl)c2)c1=O	x	-18.5%	-1.6	x	x	-28.6%
O=C(Nc1ccc(Cl)c(Cl)c1)N(Cc1c[nH]c2ccccc12)C1CCCCC1	x	9.2µM*	-5.2	x	x	5.8µM*
CC(C)CCn1nnnc1CN1CCN(c2ccc(F)cc2)CC1	0.0	u	-13.7	11.5%	4.9%	1.8%
CC(C)(C)c1ccc(OCc2ccc(C(=O)N/N=C/c3ccc([N+](=O)[O-])cc3)o2)cc1	-17.5	20.6µM*	-8.6	u	10µM*	18.4µM*
O=C1N[C@@H](c2ccccc2)COC(=O)[C@H](Cc2ccc(F)cc2)CC/C=C/C[C@H]1CC(=O)N(CCO)Cc1ccccc1	-29.3	14.6µM*	-2.6	x	x	18.4µM*
COc1cc(/C=N/NC(=O)c2cccnc2)ccc1OS(=O)(=O)c1ccc(F)cc1	27.0	20.6µM*	4.8	-0.6%	-11.1%	u
Cc1nc(Nc2ccc(Cl)cc2)c2oc3ccccc3c2n1	11.7	u	-6.8	-19.4%	u	u
O=C(Nc1cccc(S(=O)(=O)N2CCCC2)c1)c1cccnc1	36.3	0.4%	-8.0	-8.2%	2.7%	-18.3%
Cc1ccc(NC(=O)CN(C)S(=O)(=O)c2cccc3cccnc23)cc1C	-22.5	14.6µM*	-0.3	-3.0%	3.1%	u
CNc1c(NC(=O)NCC2CCCO2)c(=O)oc2ccccc12 (configuration not stated)	x	x	-0.4	x	x	x
COc1cc(C(=O)NC2CCCCC2)ccc1C	x	x	-0.2	x	x	x
CCN(CC)C(=S)SCC(=O)NC(=O)NC1CCCCC1	x	x	0.4	x	x	x
OC(c1cccc(Cl)c1)c1ncc(-c2ccc3ccccc3c2)[nH]1 (configuration not stated)	-7.6	u	-8.5	x	x	u
Cc1cccc(C(=O)NCCNC(=O)c2cccc(C)c2)c1	74.1	29.1µM*	3.5	41.0%	-8.5%	-17.5%
O=C(N/N=C/c1cc2ccccc2nc1Cl)c1ccncc1	101.7	4.61µM*	-17.9	-35.5%	-2.9%	2.59µM*
Fc1ccc(Nc2ncnc3onc(-c4ccc(Cl)cc4)c23)cc1	x	x	2.8	x	x	x
O=S(=O)(NCc1ccnc(N2CCOCC2)c1)c1ccc(Cl)cc1C(F)(F)F	x	x	6.8	x	x	x
COc1cc2ccccc2cc1C(=O)N1CCN(CC(=O)Nc2cccc(F)c2)CC1	x	x	-3.7	x	x	x
O=C(Nc1ccc(F)cc1)Nc1ccc(S(=O)(=O)N2CCCC2)cc1	-17.8	u	-2.9	x	x	u
CCOC(=O)CSc1nc2sc3c(c2c(=O)n1-c1ccc(OC)cc1)CCN(C)C3	10.7	u	-4.6	0.6%	13.8%	u
CCc1nc(Nc2ccc(O)cc2)c2oc3ccccc3c2n1	-88.9*	u	-6.0	-24.5%	3.1%	u
COc1ccccc1C(CNC(=S)NCc1ccccc1)N1CCCC1 (configuration not stated)	-4.9	u	-2.3	-22.8%	5.3%	0.0%
Oc1ccc(-c2nc3ccccc3s2)cc1	13.6	-16.0%	0.8	u	u	u
O=C(CSc1c2c(nc3cc(Cl)ccc13)CCCC2)NCCN1CCOCC1	-91.5*	u	-1.1	3.8%	6.4%	u
SMILES	IL1B secr inh	TDP1 cell noCPT	LDHA inh	RORgamma inh	Gal4-VP16 FLuc	DT40 TDP1 CPT
Cc1cccc(NC(=O)CC2Nc3ccccc3NC2=O)c1C (configuration not stated)	x	x	-13.6	x	x	x
CN1CCN(c2nc(-c3cn(CCC#N)c4ccccc34)cs2)CC1	x	x	13.8	x	x	x
Cc1cc(C(=O)N2CCCC(C(=O)c3cc(F)ccc3F)C2)c(C)o1 (configuration not stated)	-4.5	18.4µM*	-2.1	-25.8%	-2.1%	u
COc1ccccc1/C=C/C=N/n1c(-c2ccccc2)n[nH]c1=S	26.3	20.6µM*	-4.7	0.398µM*	u	u
CNC(=O)NC(=O)C(C)Sc1ccc2ccccc2n1 (configuration not stated)	x	x	11.2	x	x	x
COc1cccc(CNC(=O)CSc2nc(C3CC3)nc3ccccc23)c1	x	x	2.2	x	x	x
Cc1ccc(C)c(S(=O)(=O)c2cn(C)c3cc(N4CCCCC4C)c(F)cc3c2=O)c1 (configuration not stated)	x	20.6µM*	8.0	x	x	20.6µM*
CCc1ccc(S(=O)(=O)c2cn(C)c3cc(N4CCC(C)CC4)c(F)cc3c2=O)cc1	x	14.6µM*	-0.2	x	x	14.6µM*
C[C@H](NC(=O)c1nc[nH]c1C(=O)N[C@@H](C)C(=O)OC(C)(C)C)C(=O)OCc1ccccc1	26.7	-15.9%	1.4	u	u	-13.1%
Nc1nc(CNC(c2ccccc2)c2ccccc2)nc(Nc2ccccc2)n1	x	x	2.0	x	x	x
CC(C)OC(=O)c1ccc(NC(=O)CSc2nc(-c3cccs3)cc(C(F)(F)F)n2)cc1	x	29.1µM*	-12.7	x	x	16.4µM*
CC(=O)c1ccc(NC(=O)c2nc(-c3ccccc3)oc2C)cc1	x	x	-1.1	x	x	x
O=C(Nc1nc2cc3c(cc2s1)OCCO3)c1ccc([N+](=O)[O-])o1	-86.2*	10.3µM*	-3.1	-44.8%	u	8.2µM*
COc1ccc(-c2ccc(CN3C(C)C(=O)N(Cc4cn(Cc5ccco5)nn4)CCS3(=O)=O)cc2)cc1 (configuration not stated)	5.9	23.1µM*	3.8	x	x	20.6µM*
CCc1ccc2oc(C(=O)Nc3ccc(C)cc3)cc(=O)c2c1	x	x	2.2	x	x	x
C(=N\Nc1nc2ccccc2s1)/c1cccs1	u	u	7.0	1.26µM*	3.16µM*	16.4µM*
CCCCn1c(=O)n(CC(=O)NCc2ccc(Cl)cc2)c(=O)c2c1ncn2CC(C)C	x	x	-8.7	x	x	x
COc1ccc(CC(=O)NC(c2ccccc2)c2ccc(C)cc2)c(OC)c1 (configuration not stated)	-13.3	18.4µM*	-6.1	-24.1%	7.5%	u
CNc1nc(NCC2CCCCC2)c2sccc2n1	-21.3	13µM*	-4.2	x	x	13µM*
Cc1ccc(-c2csc(NC(=O)CSc3nc4ccccc4[nH]3)n2)cc1	-12.9	23.1µM*	-2.1	-8.0%	u	20.6µM*
